Results on 17 compounds are retold here after PubChem BioAssay (Tox21).

Several values for one entry are separate records, joined by “and”; a condition that tells them apart may be missing. Equal values may be shown once. Inconclusive results are not listed. A structure can be active in one record and inactive in another. Activity calls are given as the source filed them. Unless noted, calls come from the whole dose curve; as a rule, active = well fitted curve in the direction sought with a large enough effect in the repeat runs; inconclusive = weak or mixed curves; inactive = no such curve, though single readings can be large; an effect the other way counts as inactive or inconclusive.

Assay [1] can be described thus: qHTS assay to test for compound auto fluorescence at 535 nm (green) in HEK293 cells (AID 720680). On the technique in general: qHTS replaces the single test concentration by a dilution series.
Assay [2] is described as follows: qHTS assay to test for compound auto fluorescence at 460 nm (blue) in HEK293 cell free culture (AID 720681). The method in brief: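 Blue fluorescence (Ex 405/Em 460 nm, triamterene-equivalent) was read immediately after pin transfer of compound or DMSO into medium (DMEM, 10% FBS) without cells.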
A short description of assay [3]: qHTS assay to test for compound auto fluorescence at 535 nm (green) in HEK293 cell free culture (AID 720682). The method in brief:
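No cells present: wells hold DMEM supplemented with 10% FBS, into which compound or vehicle is pinned. Green emission is then recorded (485 nm excitation, 535 nm emission) and scaled to fluorescein.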

Assay [4] is described as follows: qHTS assay to test for compound auto fluorescence at 590 nm (red) in HEK293 cell free culture (AID 720683). The procedure, abridged: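 Red-channel autofluorescence of compounds in culture medium (DMEM, 10% FBS), no cells, measured at 540/590 nm. Rose Bengal sodium is the reference fluorophore for equivalence.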
A short description of assay [5]: qHTS assay to test for compound auto fluorescence at 590 nm (red) in HepG2 cell free culture (AID 720684). The method in brief:
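No cells present: MEM + 10% FBS only. Compound pinned in, red label read (540/590 nm). Activity = fluorescence equivalent to Rose Bengal sodium.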

Assay [6] in a line: qHTS assay to test for compound auto fluorescence at 460 nm (blue) in HepG2 cell free culture (AID 720685). The method in brief:
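Cell-free plates of MEM plus 10% FBS received 23 nL compound or DMSO vehicle; blue-channel (405/460 nm) intensity scored against triamterene as reference fluorophore.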

The nature of assay [7]: qHTS assay to test for compound auto fluorescence at 535 nm (green) in HepG2 cell free culture (AID 720686).
The nature of assay [8]: qHTS assay to test for compound auto fluorescence at 460 nm (blue) in HepG2 cells (AID 720687). The method in brief: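 Blue-channel autofluorescence (Ex/Em 405/460 nm, triamterene-equivalent) was measured after 1 hr compound exposure at 37 C, 5% CO2. Cells were HepG2, plated overnight at 37 C in MEM plus 10% FBS.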
A short description of assay [9]: qHTS assay to identify small molecule antagonists of the glucocorticoid receptor (GR) signaling pathway - cell viability counter screen (AID 720693). Note: nearly all actives have a fitted effect of over 55% in size.
The nature of assay [10]: qHTS assay to identify small molecule antagonists of the androgen receptor (AR) signaling pathway - cell viability counter screen (AID 743033; note: nearly all actives have a fitted effect of over 45% in size).
A short description of assay [11]: qHTS assay to identify small molecule antagonists of the androgen receptor (AR) signaling pathway using the MDA cell line - cell viability counter screen (AID 743041; note: nearly all actives have a fitted effect of over 45% in size). The method in brief: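 Using the breast carcinoma line MDA-kb2 AR-luc, test chemicals were co-incubated with R1881 for 16 h; CellTiter-Fluor reagent, added at 15.5 h, provided a fluorescence measure of live cells.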

A short description of assay [12]: qHTS assay to identify small molecule antagonists of the thyroid receptor (TR) signaling pathway - cell viability counter screen (AID 743064). Note: nearly all actives have a fitted effect of over 50% in size. Note: potency is the fitted concentration of half-maximal effect. The procedure, abridged: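 Rat GH3 pituitary tumor cells stably expressing two TR response elements driving luciferase were plated, rested 4 h, then dosed with library compounds and T3 (1 nM final). After 23.5 h at 37 °C, CellTiter-Fluor was added for 30 min and fluorescence recorded.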

Assay [13] concerns the target Glucocorticoid receptor (Homo sapiens) (UniProt P04150). The experiment in a line: qHTS assay to identify small molecule agonists of the glucocorticoid receptor (GR) signaling pathway (AID 720691; active = well fitted activation curve with a large enough effect in the signal ratio in the repeat runs, not every such curve was filed as active; the % refers to the signal ratio). The method in brief:
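Agonist-mode qHTS in HeLa cells stably expressing a glucocorticoid-response-element beta-lactamase reporter. Fluorescence intensity read with FRET substrate (2 h, room temperature) after 18 h compound treatment at 37 C.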

For assay [14] the target is unchanged. The experiment in a line: qHTS assay to identify small molecule antagonists of the glucocorticoid receptor (GR) signaling pathway (AID 720692; active = well fitted inhibition curve with a large enough effect in the signal ratio in the repeat runs, not every such curve was filed as active; the % refers to the signal ratio). The procedure, abridged: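 Inhibition of dexamethasone-driven (5 nM final) beta-lactamase expression was measured in GRE-reporter HeLa cells over 18 h at 37C. Fluorescence was read after 2 h with the B/G FRET substrate at room temperature.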

Assay [15] can be described thus: qHTS assay for identifying genotoxic compounds that show differential cytotoxicity against isogenic chicken DT40 cell lines with known DNA damage response pathways - wild type cell line (AID 743012). Note: nearly all actives have a fitted effect of over 60% in size. Note: potency is the fitted concentration of half-maximal effect. The procedure, abridged:
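Viability by ATP luminescence (CellTiter-Glo, 30 min RT) after 40 h compound treatment at 37 C/5% CO2, using 300 parental DNA repair-proficient DT40 cells per well.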

The nature of assay [16]: qHTS assay for identifying genotoxic compounds that show differential cytotoxicity against isogenic chicken DT40 cell lines with known DNA damage response pathways - Rev3 mutant cell line (AID 743014). Note: nearly all actives have a fitted effect of over 55% in size. Note: potency is the fitted concentration of half-maximal effect.
A short description of assay [17]: qHTS assay for identifying genotoxic compounds that show differential cytotoxicity against isogenic chicken DT40 cell lines with known DNA damage response pathways - Rad54/Ku70 mutant cell line (AID 743015). Note: nearly all actives have a fitted effect of over 60% in size. Note: potency is the fitted concentration of half-maximal effect.
The target of assay [18] is Androgen receptor (Homo sapiens) (UniProt P10275). The experiment in a line: qHTS assay to identify small molecule agonists of the androgen receptor (AR) signaling pathway using the MDA cell line (AID 743040; note: potency is the fitted concentration of half-maximal effect; nearly all actives have a fitted effect of over 20% in size). The method in brief:
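Stable MMTV-luciferase reporter in MDA-kb2 cells; note the promoter carries GR as well as AR response elements. 16 h compound treatment, 37C, 0% CO2; ONE-Glo luminescence endpoint.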

Sequence of Glucocorticoid receptor (Homo sapiens) (P04150 whole entry, looked up): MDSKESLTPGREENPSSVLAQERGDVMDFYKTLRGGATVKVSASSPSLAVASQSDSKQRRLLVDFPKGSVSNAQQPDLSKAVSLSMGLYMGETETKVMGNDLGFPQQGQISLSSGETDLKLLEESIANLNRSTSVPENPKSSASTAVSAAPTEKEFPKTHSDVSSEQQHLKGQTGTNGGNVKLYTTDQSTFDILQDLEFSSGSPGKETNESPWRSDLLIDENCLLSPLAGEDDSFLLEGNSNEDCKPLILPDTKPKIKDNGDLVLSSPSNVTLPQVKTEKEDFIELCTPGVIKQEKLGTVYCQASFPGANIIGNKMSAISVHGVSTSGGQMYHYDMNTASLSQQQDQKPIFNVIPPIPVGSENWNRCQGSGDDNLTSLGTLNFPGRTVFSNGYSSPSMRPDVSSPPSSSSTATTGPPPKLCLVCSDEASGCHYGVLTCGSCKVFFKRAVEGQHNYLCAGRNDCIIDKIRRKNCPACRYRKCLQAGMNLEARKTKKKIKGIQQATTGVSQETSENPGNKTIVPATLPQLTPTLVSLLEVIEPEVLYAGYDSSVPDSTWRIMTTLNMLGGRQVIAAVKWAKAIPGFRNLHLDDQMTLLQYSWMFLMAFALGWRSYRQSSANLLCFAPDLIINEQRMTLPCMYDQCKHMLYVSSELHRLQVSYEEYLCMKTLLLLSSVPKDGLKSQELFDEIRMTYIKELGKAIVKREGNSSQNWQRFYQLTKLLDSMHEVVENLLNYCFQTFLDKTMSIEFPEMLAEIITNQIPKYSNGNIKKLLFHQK
Sequence of Androgen receptor (Homo sapiens) (P10275 whole entry, looked up): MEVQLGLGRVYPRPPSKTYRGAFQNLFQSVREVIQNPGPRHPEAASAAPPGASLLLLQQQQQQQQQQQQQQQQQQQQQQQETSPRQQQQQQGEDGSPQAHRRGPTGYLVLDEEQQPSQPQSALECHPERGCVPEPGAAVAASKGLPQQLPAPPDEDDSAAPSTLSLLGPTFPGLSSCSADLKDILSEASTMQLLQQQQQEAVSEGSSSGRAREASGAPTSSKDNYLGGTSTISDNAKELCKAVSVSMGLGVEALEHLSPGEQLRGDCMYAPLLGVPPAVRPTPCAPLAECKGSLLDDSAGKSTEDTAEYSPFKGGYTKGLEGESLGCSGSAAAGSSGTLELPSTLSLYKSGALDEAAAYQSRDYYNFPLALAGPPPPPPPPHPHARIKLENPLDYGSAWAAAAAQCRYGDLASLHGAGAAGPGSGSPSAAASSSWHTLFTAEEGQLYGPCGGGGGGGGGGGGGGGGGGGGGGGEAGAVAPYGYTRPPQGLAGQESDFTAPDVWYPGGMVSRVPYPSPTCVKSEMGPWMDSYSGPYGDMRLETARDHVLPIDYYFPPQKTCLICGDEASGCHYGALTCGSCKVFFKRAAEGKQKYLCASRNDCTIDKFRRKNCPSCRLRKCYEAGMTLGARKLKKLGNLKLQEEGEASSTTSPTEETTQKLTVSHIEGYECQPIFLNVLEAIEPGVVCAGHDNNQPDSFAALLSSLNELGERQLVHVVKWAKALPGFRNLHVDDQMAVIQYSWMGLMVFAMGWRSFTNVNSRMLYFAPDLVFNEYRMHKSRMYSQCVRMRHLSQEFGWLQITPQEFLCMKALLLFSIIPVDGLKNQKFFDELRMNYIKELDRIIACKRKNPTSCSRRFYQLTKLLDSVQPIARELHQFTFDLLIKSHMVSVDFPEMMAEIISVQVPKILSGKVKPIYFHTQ

Regarding `Cn1c(=O)c2[nH]cnc2n(C)c1=O`, the call in assay [1], in assay [2], in assay [3], in assay [4], in assay [5] and in assay [6] was inactive. The outcome in [7], in [8] and in assay [10] was inactive. For the same compound, the Potency entry in assay [9], in assay [11] and in [12] was “inactive” each time.

Consider `O=C(O)c1cc(N=Nc2ccc(S(=O)(=O)Nc3ccccn3)cc2)ccc1O`, for which the compound was called inactive in [1], in assay [2], in [3], in assay [4], in assay [5] and in [6]. The compound was called inactive in [8], in [14] and in assay [10]. Besides, the Potency result in assay [13], in assay [9], in assay [15], in assay [16], in assay [17] and in [11] was “inactive” each time.

Consider `CCOc1ccc(NC(=O)CC(C)O)cc1` (stereo not drawn), for which the compound was classed as inactive in assay [1], in assay [2], in assay [3], in assay [4], in assay [5] and in [6]. In addition, the call in assay [7], in [8] and in [10] was inactive. Also, the Potency result in assay [9], in assay [15], in assay [16], in [17], in assay [11] and in assay [12] was “inactive” in each case.

On to `OC(Cn1cncn1)(Cn1cncn1)c1ccc(F)cc1F`, for which the compound was classed as inactive in [1], in assay [2], in assay [3], in assay [4], in [5] and in assay [6]. For the same compound, the outcome in [7], in [8], in assay [14] and in assay [10] was inactive. Besides, the Potency result in [13], in assay [9], in [15], in assay [16], in [17] and in assay [11] was “inactive” in each case. For the same compound, the Potency result in [12] is “inactive”.

On to `Nc1ccn([C@H]2CC[C@@H](CO)O2)c(=O)n1`, for which the compound was called inactive in [1], in assay [2], in assay [3], in assay [4], in assay [5] and in [6]. Besides, the call in assay [7], in assay [8] and in assay [10] was inactive. Moreover, the Potency result in assay [9], in assay [11] and in assay [12] was “inactive” each time. For the same compound, the Potency is 24.3 µM (active) in assay [16]; 53.5 µM (active) and 24.3 µM (active) in [17].

With `N=C(N)c1ccc(OCCCCCOc2ccc(C(=N)N)cc2)cc1`, the call in [1], in [2], in assay [3], in assay [4], in assay [5] and in [6] was inactive. For the same compound, in assay [8], the call was inactive. Moreover, the Potency result in assay [13] and in assay [11] was “inactive” throughout. For the same compound, the Potency was 1.88 µM (active) and 5.42 µM (active) and 1.31 µM (active) in assay [15]; 2.98 µM (active) and 2.16 µM (active) and 1.85 µM (active) in [16]; 2.66 µM (active) and 2.72 µM (active) and 1.65 µM (active) in assay [17]; 60.8 µM (active) and 46.4 µM (active) in assay [12].

For `O=C(O)CCC(=O)O`, the compound was called inactive in assay [1], in assay [2], in [3], in assay [4], in assay [5] and in [6]. Moreover, the compound was classed as inactive in assay [8] and in assay [10]. In addition, the Potency result in assay [9], in [15], in assay [16], in [17], in assay [11] and in [12] was “inactive” in each case.

`NC(N)=O`: the call in assay [1], in [2], in [3], in assay [4], in [5] and in assay [6] was inactive. The call in [8] and in [10] was inactive. Moreover, the Potency entry in assay [9], in [11] and in assay [12] was “inactive” in each case. Further, the Potency entry in [15] is “inactive and 24.3 µM (active)”; in [16] it was “inactive and 17.2 µM (active)”; in assay [17], “inactive and 21.7 µM (active)”.

For the compound `Cc1cn([C@H]2C[C@H](N=[N+]=[N-])[C@@H](CO)O2)c(=O)[nH]c1=O`, the result in assay [1], in [2], in assay [3], in assay [4], in assay [5] and in [6] was inactive. Further, the compound was called inactive in assay [8], in assay [14] and in assay [10]. Besides, the Potency result in assay [13], in assay [9], in [11] and in [12] was “inactive” in each case.

Regarding `O=c1ccc2ccccc2o1`, the call in assay [1], in assay [2], in assay [3], in [4], in assay [5] and in assay [6] was inactive. For the same compound, the outcome in [8] and in assay [10] was inactive. Further, the Potency result in assay [9], in assay [15], in assay [16], in [17], in assay [11] and in assay [12] was “inactive” throughout.

For the compound `CCCNC(=O)NS(=O)(=O)c1ccc(Cl)cc1`, the compound was called inactive in assay [1], in [2], in assay [3], in assay [4], in assay [5] and in assay [6]. For the same compound, the call in assay [8], in [14] and in assay [10] was inactive. The Potency result in assay [13], in assay [9], in assay [15], in [16], in [17] and in assay [11] was “inactive” in each case. In assay [12], the Potency result is “inactive”.

As to `CCCC(O)C(CC)CO` (stereo not drawn), the result in [1], in [2], in [3], in [4], in [5] and in assay [6] was inactive. The call in [8] and in assay [10] was inactive. For the same compound, the Potency result in assay [9], in assay [15], in assay [16], in [17], in assay [11] and in assay [12] was “inactive” each time.

As for `NC(=O)c1ccccc1O`, the compound was classed as inactive in assay [1], in [2], in assay [3], in assay [4], in assay [5] and in [6]. Moreover, the call in assay [8], in assay [14] and in assay [10] was inactive. In addition, the Potency result in assay [13], in assay [9], in assay [15], in [16], in assay [17] and in assay [11] was “inactive” each time. Also, in [12], the Potency result was “inactive”.

With `Oc1ccc(/C=C/c2cc(O)cc(O)c2)cc1`, the compound was classed as inactive in assay [1], in [2], in [3], in [4], in [5] and in assay [6]. The call in assay [8] and in assay [10] was inactive. For the same compound, the Potency entry in assay [9] and in assay [11] was “inactive” in each case. The Potency in assay [15] was 7.17 µM (active) and 30.6 µM (active); in assay [16] it was 7.17 µM (active) and 15.5 µM (active) and 21.7 µM (active); in assay [17], 9.02 µM (active) and 27.6 µM (active) and 30.6 µM (active); in assay [18], 6.92 µM (active) and 2.73 µM (active); in [12] it was “inactive and 27.6 µM (active) and 27.3 µM (active)”.

On to `Nc1ccc(S(=O)(=O)Nc2nccs2)cc1`, for which the result in [1], in [2], in assay [3], in assay [4], in assay [5] and in assay [6] was inactive. For the same compound, the outcome in assay [8], in assay [14] and in assay [10] was inactive. The Potency entry in [13], in [9], in assay [15], in assay [16], in [17] and in [11] was “inactive” each time. For the same compound, the Potency result in [12] was “inactive”.

With `OCCc1ccccc1`, the compound was classed as inactive in assay [1], in assay [2], in assay [3], in assay [4], in assay [5] and in assay [6]. The compound was called inactive in assay [8] and in assay [10]. For the same compound, the Potency result in assay [9], in [15], in assay [16], in assay [17], in assay [11] and in assay [12] was “inactive” in each case.

Regarding `COc1ccc2[nH]cc(CCNC(C)=O)c2c1`, the result in assay [1], in assay [2], in [3], in assay [4], in [5] and in [6] was inactive. The result in assay [8], in assay [14] and in assay [10] was inactive. Also, the Potency entry in [13], in assay [9], in assay [15], in assay [16], in assay [17] and in assay [11] was “inactive” throughout. Besides, the Potency entry in assay [12] is “inactive”.
